# Source: PubChem (NMMLSC)
# GSH bead fluor – compound fluoresces at 488/530 nm on GSH beads | fluorescence (KMESF) at 10 µM | actives 0.25% (n = 190,000) | GSH beads flow cytometry, compound fluorescence 488/530 nm; hits give high values; in the data active = fluorescence above about 89;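 note: glutathione beads carrying GST-tagged Bcl family fusion proteins plus one bare bead set; values are compound well signal with DMSO vehicle wells as background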
# RGS16-Gao – RGS16-Galphao interaction regulator (human) | AID 1441 | O15492+P09471 | binding response (% of control), % at 10 µM | bead-based flow cytometry RGS16-Galphao binding, fluorescence; actives lie on both sides | actives 0.38% (n = 220,000);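 note: Galphao activated by GDP with aluminum fluoride before binding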
# RGS7-Gao reg – modulates binding of RGS7 to human Galphao. P09471. Multiplexed bead flow cytometry; actives lie on both sides. binding response (% of control), % at 10 µM. actives 0.35% (n = 220,000); in the data active = binding response below about 49% or above about 150%; inconclusive = no clear call, values can overlap the other calls; inactive = in between;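 note: fluorescent Galphao held in activated GDP-AlF4 state binding bead-coupled RGS7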
# Target sequence (P09471 whole entry, looked up): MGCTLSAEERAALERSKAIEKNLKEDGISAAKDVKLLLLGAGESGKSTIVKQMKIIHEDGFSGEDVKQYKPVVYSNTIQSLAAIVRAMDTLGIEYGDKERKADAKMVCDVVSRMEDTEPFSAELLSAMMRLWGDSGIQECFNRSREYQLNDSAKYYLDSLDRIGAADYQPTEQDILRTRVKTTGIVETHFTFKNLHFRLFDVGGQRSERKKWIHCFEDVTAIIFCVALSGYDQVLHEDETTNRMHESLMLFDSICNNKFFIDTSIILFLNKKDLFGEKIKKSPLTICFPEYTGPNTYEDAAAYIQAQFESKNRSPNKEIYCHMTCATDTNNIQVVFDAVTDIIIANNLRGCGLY
# RGS8-Gao – human RGS8-Galphao interaction regulation; multiplexed bead flow cytometry, RGS8-Galphao binding; actives lie on both sides; response (percent of control binding), % at 10 µM; P09471; AID 1423; actives 0.34% (n = 220,000); in the data active = response below about 60% or above about 140%; inactive = in between;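 note: Galphao activated as the GDP aluminium fluoride complex binding bead-coupled RGS8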
# Avidin fluor – avidin bead compound fluorescence profile; Avidin beads, compound fluorescence 488/530 nm, flow cytometry; hits give high values; fluorescence (KMESF) at 10 µM; actives 0.38% (n = 220,000); in the data active = fluorescence above about 47
# RGS4-Gao reg – modulates binding of RGS4 to human Galphao; binding response (% of control), % at 10 µM; AID 1415; P09471; actives 0.33% (n = 220,000); Multiplexed bead flow cytometry; actives lie on both sides; in the data active = binding response below about 49% or above about 150%; inactive = in between;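 note: fluorescent Galphao activated with aluminum fluoride binding bead-coupled RGS4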
# RGS4-Gao HTS – modulates binding between human RGS4 and Galphao; shares compounds with RGS16-Gao; RGS4–Galpha-o binding response, % at 10 µM; AID 1504; actives 99% (n = 1,600); multiplexed bead flow cytometry, RGS–Galpha-o binding;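 note: fluorescently labeled Galpha-o bound to GDP with aluminium fluoride binding biotinylated RGS beads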
# Avidin counter – counter-screen: compounds disrupting biotin binding to avidin beads; shares compounds with RGS16-Gao; streptavidin beads, fluorescein-biotin binding, flow cytometry; inhibition, % at 10 µM; 1,700 tested, under 10 active; AID 1783;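 active = inhibition above 50%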;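 note: median green fluorescence of gated singlet beads compared with DMSO control wells; 0% = DMSO wells and 100% = complete loss of bead fluorescence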
# RGS8-Gao single – confirmation of regulators of human RGS8-Galphao interaction | shares compounds with RGS16-Gao | bead-based flow cytometry RGS8-Galphao binding, fluorescence; actives lie on both sides | binding response (% of control), % at 10 µM | actives 3% (n = 1,700) | AID 1836; in the data active = binding response below about 72% or above about 130%; inactive = in between;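 note: Galphao activated as GDP AlF4 complex before binding bead RGS8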
# RGS7-Gao single – RGS7-Galphao interaction regulation, single point confirmation. AID 1837. response (percent of control binding), % at 10 µM. bead-based flow cytometry RGS7-Galphao binding; actives lie on both sides. actives 7.8% (n = 1,700). shares compounds with RGS16-Gao; in the data active = response below about 75% or above about 130%; inactive = in between;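 note: fluorescent Galphao activated with GDP and aluminum fluoride binding bead-coupled RGS7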
# RGS16-Gao single – RGS16-Galphao interaction regulation, single point confirmation | response (% of control binding), % at 10 µM | actives 4% (n = 1,700) | bead-based flow cytometry, RGS16-Galphao binding; actives lie on both sides | shares compounds with RGS16-Gao; in the data active = response below about 74% or above about 130%; inactive = in between;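 note: Galphao activated as the GDP aluminium fluoride complex binding bead-coupled RGS16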
# RGS4-Gao single – confirmation of regulators of human RGS4-Galphao interaction | shares compounds with RGS16-Gao | RGS4-Galphao binding, multiplexed bead flow cytometry; actives lie on both sides | binding response (% of control), % at 10 µM | actives 4% (n = 1,700); in the data active = binding response below about 74% or above about 130%; inactive = in between
# RGS19-Gao single – confirmation of regulators of human RGS19-Galphao interaction; actives 5% (n = 1,700); response (percent of control binding), % at 10 µM; shares compounds with RGS16-Gao; bead-based flow cytometry RGS19-Galphao binding; actives lie on both sides; AID 1841; in the data active = response below about 50% or above about 160%; inactive = in between;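 note: 100% = no compound control and 0% = blank background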
# Active calls of the source: *; ? = inconclusive; · = not tested or not shown; [ ] = dose if it differs, or a comment. This is a sample that favours compounds with a hit; in the whole collection about 1.2% have one here. Unless noted, the rule behind the calls is not given here.
SMILES,GSH bead fluor,RGS16-Gao,RGS7-Gao reg,RGS8-Gao,Avidin fluor,RGS4-Gao reg,Avidin counter,RGS8-Gao single,RGS7-Gao single,RGS16-Gao single,RGS4-Gao single,RGS19-Gao single,others
COc1ccccc1NC(=O)NCCC1=CCCCC1,10,100,100,101,3,98,·,·,·,·,·,·,
CC(=O)C1=C(O)C(=O)N(Cc2ccccc2)C1c1cccs1 (stereo not drawn),68,106,202*[activator],101,171*,119,-1,99,94,99,99,100,RGS4-Gao HTS=119*
COc1ccccc1-n1c(SCC(N)=O)nnc1-c1ccc(S(=O)(=O)N2CCCCC2)cc1,29,97,98,100,4,97,·,·,·,·,·,·,
CCN(CC)S(=O)(=O)c1cc(C(=O)Nc2nncs2)c(Cl)cc1Cl,14,57,·,77,·,105,0,97,96,91,94,91,
Cc1ccc(CSc2ncccc2C(=O)O)cc1,11,97,100,95,14,104,·,·,·,·,·,·,
CCOC(=O)c1cccc(-n2c(-c3ccc(OC)cc3)nc3nc4ccccc4nc32)c1,15,101,179*[activator],98,124*,108,0,96,103,100,101,90,RGS4-Gao HTS=108*
NNc1nc2ccc(F)cc2s1,9,0.3*,89,78,8,92,3,101,94,102,100,108,RGS4-Gao HTS=92*
C=CCn1c(C)nnc1SCC(=O)N1CCN(S(=O)(=O)c2ccccc2)CC1,·,98,?,100,8,96,·,·,·,·,·,·,
FC(F)C(F)(F)c1cc(-c2ccc(Cl)cc2)n[nH]1,·,108,?,104,5,110,·,·,·,·,·,·,
C=CCc1cccc(/C=N/NC(=O)c2ccccc2OC)c1O,11,96,97,98,5,96,·,·,·,·,·,·,
NS(=O)(=O)c1ccc(CCNC(=O)COC(=O)CN2C(=O)C3CCCCC3C2=O)cc1 (stereo not drawn),11,106,107,105,12,106,·,·,·,·,·,·,
C=C1CCN([C@H](C(=O)OCc2cccc(C)c2)C(C)C)S(=O)(=O)c2ccccc21,·,90,?,90,7,90,·,·,·,·,·,·,
Cc1ccnc(NS(=O)(=O)c2ccc3c(c2)CCO3)c1,·,110,?,106,8,110,·,·,·,·,·,·,
COc1ccc(C2C(C(=O)NCc3ccco3)c3ccccc3C(=O)N2C)cc1 (stereo not drawn),10,98,97,100,11,98,·,·,·,·,·,·,
CCC1CCC(c2nnc(-c3ccc(Br)cc3)o2)CC1 (stereo not drawn),9,13*,86,72,7,89,0,99,102,99,100,91,RGS4-Gao HTS=89*
CCOc1ccc2ncc(C(=O)c3ccc(OC)cc3)c(N3CCN(CC)CC3)c2c1,129*,284*[activator],309*[activator],123,50*,359*[activator],1,102,102,103,103,74,
